# Laboratory results taken from PubChem BioAssay (NCATS).
# Results filed as inconclusive are left out. Entries that show only a call come without a potency. Active and inactive are the calls of the source. Unless noted, calls come from the whole dose curve; as a rule, active = well fitted curve in the direction sought with a large enough effect; inconclusive = small, poorly fitted or top-dose-only effect, or another doubt; inactive = no such curve, though single readings can be large; an effect the other way counts as inactive or inconclusive.
# How the values were obtained:
# [1] = target: Cytochrome P450 2C9 (Homo sapiens) (UniProt P11712); experiment: Cytochrome P450 family 2 subfamily C member 9 (CYP2C9) small molecule antagonists: luciferase biochemical (cell-free) qHTS assay (AID 1645842; active = well fitted curve in the direction sought with a large enough effect in the repeat runs; an effect the other way counts as inactive or inconclusive; note: nearly all actives have a fitted effect of over 55% in size; for activity change, negative = inhibition: series mostly up to about 57 µM)
# Chain of Cytochrome P450 2C9 (Homo sapiens) (P11712 whole entry, looked up): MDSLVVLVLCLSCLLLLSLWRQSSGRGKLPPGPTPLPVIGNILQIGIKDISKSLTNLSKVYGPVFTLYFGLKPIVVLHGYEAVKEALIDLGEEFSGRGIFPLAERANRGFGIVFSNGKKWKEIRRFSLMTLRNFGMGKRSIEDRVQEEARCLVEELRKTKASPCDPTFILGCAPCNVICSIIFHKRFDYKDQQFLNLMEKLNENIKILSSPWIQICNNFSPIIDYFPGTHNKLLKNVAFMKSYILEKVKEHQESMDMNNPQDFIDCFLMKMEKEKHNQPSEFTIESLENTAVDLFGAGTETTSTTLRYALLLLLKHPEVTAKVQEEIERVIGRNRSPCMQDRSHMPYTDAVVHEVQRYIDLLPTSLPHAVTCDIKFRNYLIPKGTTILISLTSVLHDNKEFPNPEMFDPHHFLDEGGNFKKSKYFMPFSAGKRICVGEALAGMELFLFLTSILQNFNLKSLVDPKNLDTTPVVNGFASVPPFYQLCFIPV
# In short: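 Luminescence, after 20 min with luciferin detection reagent, reflected CYP2C9 turnover during a 1 h NADPH-driven reaction at 37C. Enzyme-substrate mix contained 0.4% bovine serum albumin and was preincubated with compound 10 min at room temperature.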
# [2] = Primary qHTS for inhibitors of nuclear receptor binding SET domain protein 2 (NSD2) in an isogenic RCH-ACV NSD2 p.E1099K mutant (9B) (AID 1645876); note: nearly all actives have a fitted effect of over 70% in size
# [3] = Primary qHTS for inhibitors of nuclear receptor binding SET domain protein 2 (NSD2) in an RCH-ACV wild type WT cells (2C) (AID 1645877); note: nearly all actives have a fitted effect of over 70% in size
# Potency is the fitted concentration of half-maximal effect.
SMILES,Potency [1],Potency [2],Potency [3],"activity change, negative = inhibition [1]","activity change, negative = viability loss [2]","activity change, negative = cell killing [3]"
O=C1c2c(O)cccc2Cc2cccc(O)c21,inactive,inactive,inactive,–,–,–
CC/C=C(\C(=O)N[C@@H]1C(=O)N2C(C(=O)OCOC(=O)C(C)(C)C)=C(COC(N)=O)CS[C@H]12)c1csc(N)n1,15.5 µM (active),inactive,inactive,–,–,–
CC(C)(C)C(=O)NCCCC(=O)O,inactive,inactive,inactive,–,–,–
C[C@H]1O[C@@H](n2cc(F)c(=O)[nH]c2=O)[C@H](O)[C@@H]1O,inactive,20.9 µM (active),20.9 µM (active),–,–,–
N[C@@H](CSSC[C@H](N)C(=O)O)C(=O)O,–,–,–,15.4% [at 0.91 µM] (inactive),-6.57% [at 0.588 µM] (inactive),2.98% [at 0.588 µM] (inactive)
C[C@@H]1CCN(C(=O)[C@H](CCCN=C(N)N)NS(=O)(=O)c2cccc3c2NC[C@H](C)C3)[C@@H](C(=O)O)C1,inactive,inactive,inactive,–,–,–
COc1cc(C)c(Cc2cnc(N)nc2N)cc1OC,inactive,inactive,inactive,–,–,–
C[C@H]1O[C@H](O[C@H]2[C@H](O)[C@@H](O)[C@@H](O[C@H]3[C@H](O)[C@@H](O)[C@H](O)O[C@@H]3CO)O[C@@H]2CO)[C@H](O)[C@@H](O)[C@@H]1N[C@H]1C=C(CO)[C@@H](O)[C@H](O)[C@H]1O,inactive,inactive,inactive,–,–,–
Nc1ccc(S(=O)(=O)Nc2ccccc2)cc1,inactive,inactive,inactive,–,–,–
CC[N+](CC)(CC)CCOc1ccc(/C=C/c2ccccc2)cc1,inactive,2.11 µM (active),1.88 µM (active),–,–,–
O=c1[nH]cnc2c1ncn2[C@@H]1O[C@H](CO)[C@@H](O)[C@H]1O,inactive,inactive,inactive,–,–,–
N[C@H]1C(O)O[C@H](CO)[C@@H](O)[C@@H]1O (stereo not given in full),inactive,inactive,inactive,–,–,–
CC(O)COc1ccccc1 (stereo not given),inactive,inactive,inactive,–,–,–
CCOc1ccc2ccccc2c1C(=O)N[C@@H]1C(=O)N2[C@@H]1SC(C)(C)[C@@H]2C(=O)O,inactive,inactive,inactive,–,–,–
CCCCOc1cc(C(=O)OCCN(CC)CC)ccc1N,inactive,inactive,inactive,–,–,–
CC(O)CN(CCN(CC(C)O)CC(C)O)CC(C)O (stereo not given),inactive,inactive,inactive,–,–,–
OCC(CO)N[C@H]1C[C@](O)(CO)[C@@H](O)[C@H](O)[C@H]1O,inactive,inactive,inactive,–,–,–
C[C@@H](O)[C@H](N)C(=O)O,inactive,inactive,inactive,–,–,–

SMILES,Potency [1],Potency [2],Potency [3],"activity change, negative = inhibition [1]","activity change, negative = viability loss [2]","activity change, negative = cell killing [3]"
NS(=O)(=O)c1cc2c(cc1Cl)NC(CSCc1ccccc1)=NS2(=O)=O,5.49 µM (active),inactive,inactive,–,–,–
O=C(O)[C@H](O)c1ccccc1,inactive,inactive,inactive,–,–,–
NC1[C@H]2CN(c3nc4c(cc3F)c(=O)c(C(=O)O)cn4-c3ccc(F)cc3F)C[C@@H]12 (stereo not given in full),inactive,2.99 µM (active),5.31 µM (active),–,–,–
CN1CCOC(c2ccccc2)c2ccccc2C1 (stereo not given),inactive,inactive,inactive,–,–,–
O=c1cc[nH]c(=O)[nH]1,inactive,inactive,inactive,–,–,–
CCN(CC)CCNC(C(=O)OCCC(C)C)c1ccccc1 (stereo not given),inactive,inactive,inactive,–,–,–
Cc1cc(O)cc2c1O[C@](C)(CCC[C@H](C)CCC[C@H](C)CCCC(C)C)CC2,inactive,inactive,inactive,–,–,–
CCCCN(CCCC)CCCOC(=O)c1ccc(N)cc1,inactive,inactive,inactive,–,–,–
C=CCn1c(=O)n([C@@H]2O[C@H](CO)[C@@H](O)[C@H]2O)c2nc(N)[nH]c(=O)c21,inactive,inactive,inactive,–,–,–
N[C@H](C(=O)O)c1ccc(O)cc1,inactive,inactive,inactive,–,–,–
O=C(O)Cc1sc(-c2ccccc2)nc1-c1ccc(Cl)cc1,4.9 µM (active),inactive,inactive,–,–,–
CCOC(=O)[C@H](CCc1ccccc1)N[C@@H](C)C(=O)N1C(=O)N(C)C[C@H]1C(=O)O,inactive,inactive,inactive,–,–,–
Cn1c(=O)c2c(ncn2CC2OCCO2)n(C)c1=O,inactive,inactive,inactive,–,–,–
COC(=O)[C@H]1[C@H]2C[C@@H]3c4[nH]c5cc(OC)ccc5c4CCN3C[C@H]2C[C@@H](OC(=O)COc2ccc(OC)cc2)[C@@H]1OC,inactive,inactive,inactive,–,–,–
O=S(=O)(O)c1cc(I)c(O)c2ncccc12,inactive,inactive,inactive,–,–,–
Cn1cc[nH]c1=S,inactive,inactive,inactive,–,–,–
Nc1nc2c(ncn2CCC(CO)CO)c(=O)[nH]1,inactive,inactive,inactive,–,–,–
